bCat KO growth – beta-catenin-lacking colon tumor cell growth suppression; HCT116 beta-catenin knockout viability, CellTiter-Glo, 60 h; active compounds read low; viability, % at 10 µM; actives 1.5% (n = 140,000); AID 818;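 active means viability at or under a set limit, the compound median less 4 SD, cut at about 6% in these data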;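 further: 0% = Hyamine 1622 control at 20 µM and 100% = untreated cell control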
ROMK primary – modulates human ROMK potassium channel activity; P48048; Tet-inducible ROMK, thallium flux fluorescence; actives lie on both sides; B-score at 10 µM; actives 2% (n = 130,000);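 active means signal ratio slope over the read window, or its plate-corrected B-score, at least 3 SD from the plate mean, either direction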;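 further: B-score of the F/F0 ratio slope over 7 to 12 s after thallium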
Lmaj promast – reduces viability of Leishmania major promastigotes; resazurin fluorescence viability; actives 9% (n = 200,000); inhibition, % at 10 µM; in the data active means inhibition above about 50%;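 further: promastigotes grown with compound for 44 hours at 28 °C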
PTEN del growth – suppresses growth of cells with PTEN deletion. HCT116 PTEN-null viability, CellTiter-Glo, 60 h; active compounds read low. viability, % at 10 µM. actives 1.2% (n = 140,000). AID 827;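 active means viability at or below a set limit, 4 SD under the median of all tested compounds, cut at about 3.7% in these data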;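 further: PTEN knockout HCT116 line with beta catenin targeted HCT116 as companion control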
p97 inhibitor – inhibitors of human p97 ATPase; P55072; recombinant p97 ATPase, Kinase-Glo ATP luminescence, 3 h; inhibition, % at 8 µM; actives 0.42% (n = 220,000); AID 1481; in the data active means inhibition above about 15%;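 further: 0% = DMSO vehicle and 100% = wells lacking enzyme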
Target sequence (P55072 whole entry, looked up): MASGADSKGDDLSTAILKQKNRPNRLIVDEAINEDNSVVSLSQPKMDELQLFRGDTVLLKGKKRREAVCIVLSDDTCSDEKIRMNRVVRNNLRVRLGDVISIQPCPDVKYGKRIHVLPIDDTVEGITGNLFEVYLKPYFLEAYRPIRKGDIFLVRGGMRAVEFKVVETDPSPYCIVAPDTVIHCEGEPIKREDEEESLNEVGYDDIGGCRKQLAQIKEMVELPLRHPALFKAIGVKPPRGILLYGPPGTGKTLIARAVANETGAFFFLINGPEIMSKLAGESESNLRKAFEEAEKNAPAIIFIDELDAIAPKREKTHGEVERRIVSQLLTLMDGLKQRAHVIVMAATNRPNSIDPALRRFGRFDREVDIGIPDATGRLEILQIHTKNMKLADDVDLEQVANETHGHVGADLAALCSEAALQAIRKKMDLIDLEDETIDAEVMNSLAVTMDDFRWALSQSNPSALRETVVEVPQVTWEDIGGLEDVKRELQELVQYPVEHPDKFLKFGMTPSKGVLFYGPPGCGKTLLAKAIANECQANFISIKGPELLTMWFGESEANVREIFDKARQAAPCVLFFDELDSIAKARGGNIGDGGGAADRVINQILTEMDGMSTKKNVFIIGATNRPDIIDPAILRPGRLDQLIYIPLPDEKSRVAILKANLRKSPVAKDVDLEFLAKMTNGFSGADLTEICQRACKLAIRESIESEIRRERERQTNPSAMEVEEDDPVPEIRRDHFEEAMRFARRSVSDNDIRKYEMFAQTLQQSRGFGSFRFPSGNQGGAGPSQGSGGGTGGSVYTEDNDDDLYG
Insulin prom inh – TRM-6 insulin promoter activity inhibition. TRM-6 cells (human fetal islet line), insulin promoter-eGFP reporter, imaging; reporter expression induced with tamoxifen. inhibition, % at 2 µM. actives 0.9% (n = 130,000). AID 1273;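 active means inhibition above the mean plus 3 SD, with well images judged a real hit on visual review, cut at about 60% in these data, passing the limit was not always enough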
L major 1uM – blocks Leishmania major promastigote growth at 1 uM, repeat screen | shares compounds with Lmaj promast | L. major promastigote growth, resazurin fluorescence, 48 h | inhibition, % at 1 µM | actives 13% (n = 1,100) | AID 1258;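 active means inhibition above about 50% in both repeat tests, limit read from the data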
Starred values were filed as active, the others as inactive; nt = no result shown; ! = a repeat was not active. Only some compounds are listed: those with a hit (about 10% of all), similar ones and a draw of the others.

SMILES | bCat KO growth | ROMK primary | Lmaj promast | PTEN del growth | p97 inhibitor | Insulin prom inh | L major 1uM
CC(C(=O)Nc1nc2ccccc2s1)n1cc([N+](=O)[O-])cn1 (centres undefined) | nt | nt | 4 | nt | 4 | 33 | nt
O=C(Cc1ccccc1)NCc1ccncc1 | nt | 0.38 | -9 | nt | 6 | -115 | nt
CCOC(=O)N=Nc1c2ccccc2c2nc3no[nH]c3nc12 | nt | 1.6 | 101* | nt | 2 | nt | 100*
COc1cc(CNCC(C)C)cc(Br)c1OCC(=O)Nc1ccccc1 | 78 | nt | 100* | 76 | -1 | -7 | 45
O=C1/C(=C/c2ccc(O)cc2)SC(=S)N1Cc1cccnc1 | 94 | -0.063 | 60* | 92 | 3 | -27 | -13
Cc1ccc(OCCOCCN2CCN(C)CC2)c([N+](=O)[O-])c1 | nt | nt | -6 | nt | 5 | nt | nt
N=C(N)CCCOc1ccccc1-c1ccccc1 | 81 | -0.9 | 53* | 78 | 0 | -14 | -11
O=C(O)CC1S/C(=N/N=C/C=C/c2ccccc2)NC1=O (centres undefined) | 89 | nt | 53*! | 98 | -4 | -70 | -12
CCOC(=O)c1cnc2c(OC)cccc2c1Nc1ccc2c(c1)OCCO2 | 28 | 0.34 | 53* | 23 | -5 | 20 | 13
CC(C)Cn1nc(NC(=O)c2cccs2)c2cc3ccccc3nc21 | nt | nt | nt | nt | 1 | nt | nt
O=C(c1cc2ccccc2o1)N1CCN(S(=O)(=O)c2cccs2)CC1 | 89 | nt | 72* | 78 | -3 | 40 | -6
O=C(OCc1ccccc1)N1CCOCCOCCN(C(=O)OCc2ccccc2)CCOCCOCC1 | 31 | nt | 61* | 37 | -5 | 0 | -4
Cc1ccc2[nH]c3c(=O)n(CCN4CCNCC4)cnc3c2c1 | 93 | -0.042 | -3 | 88 | -7 | 46 | nt
CCOc1cc(C=O)cc(Br)c1OCC(=O)NCCc1ccccc1 | nt | 1.4 | 46 | nt | 2 | nt | nt
C[C@H]1CC[C@H]2C(=O)N3[C@H](c4cccc(N5CCCC5=O)c4)[C@@H](C)CC[C@H]3C(=O)N2[C@@H]1c1cccc(N2CCCC2=O)c1 | 95 | 0.55 | 82* | 93 | 1 | -67 | -14
COc1ccc(NC(=O)N(Cc2ccc(C)cc2)Cc2cccnc2)c(OC)c1 | 86 | nt | 70* | 83 | -4 | nt | -3
N#CC1=C(c2ccccc2)/C(=C/c2ccccc2)OC1=O | 14 | -0.0074 | 92* | 8 | 6 | 36 | 1
CCOC(=O)c1ccc(N2C(=O)c3n[nH]c(-c4ccco4)c3C2c2cccc([N+](=O)[O-])c2)cc1 (centres undefined) | 56 | 0.27 | 96* | 48 | 3 | 3 | -5
CC[N+](C)(C)CC/C=C1/c2ccccc2Sc2ccc(Cl)cc21 | nt | nt | nt | nt | 7 | nt | nt
COc1ccc(C(=O)/C=C/c2ccccc2)c(OC)c1 | nt | nt | 66* | nt | 2 | nt | 10
COc1cc(C(=O)N2CCN(C(=O)c3ccco3)CC2)cc(OC)c1OC | 91 | -0.29 | -3 | 106 | 1 | 43 | nt
O=C(CCSc1ccc(Cl)cc1)N1CCCCCC1 | 101 | nt | -2 | 99 | -2 | -37 | nt
Cc1nc2cc(NCc3ccccc3O)ccc2n1Cc1ccccc1 | nt | -0.022 | -4 | nt | 2 | nt | nt
COC(=O)C(CC(=O)c1ccc(Br)cc1)n1ccnc1 (centres undefined) | 2.6* | nt | 79* | 2.7* | -2 | 27 | 26
O=C(COc1ccccc1-c1ccccc1)c1ccccc1 | 93 | nt | -3 | 100 | 4 | nt | nt
SMILES | bCat KO growth | ROMK primary | Lmaj promast | PTEN del growth | p97 inhibitor | Insulin prom inh | L major 1uM
CC(C)NC(=O)CN1CCN(Cc2nc(C(c3ccccc3)c3ccccc3)no2)CC1 | nt | 1.8 | -5 | nt | 0 | nt | nt
COc1ccc(C(=O)NC(=S)NNC(=O)c2cnccn2)cc1 | 7 | 0.86 | 100* | 7 | -2 | 33 | 6
c1ccc(-c2ccc(-c3ccccn3)s2)nc1 | nt | nt | nt | nt | -13 | nt | nt
Nc1nsc2ccccc12 | 4.7* | -1.9 | 100* | 4 | 5 | 0 | 95*
Cc1ccccc1-n1ncc2c([N+](=O)[O-])cc([N+](=O)[O-])cc21 | 30 | nt | 100* | 45 | 3 | -26 | 98*
O=C(Cc1ccccc1)Nc1ccc(C(=O)NCC2COc3ccccc3O2)cc1 (centres undefined) | 86 | -0.76 | 3 | 92 | 8 | 56 | nt
CC(=O)N1CCOCCOCCN(C(C)=O)CCOCC1 | nt | -0.011 | 1 | nt | 7 | 40 | nt
CCC(C)(C)c1ccc(Oc2ccc(N)cc2)cc1 | nt | 0.0063 | 95* | nt | -8 | -73 | 14
C=C(C)C1Cc2c(C)nn(-c3cccc4ccccc34)c2C1 (centres undefined) | 60 | -0.081 | 61* | 68 | -3 | 26 | -29
Cc1nc(NC(=O)c2ccc(Cl)cc2)sc1-c1csc(Nc2cccc(F)c2)n1 | 65 | nt | 10 | 43 | 5 | 3 | nt
COCCCn1c(O)c(/C=C2\N=C(C#N)C(=Nc3ccc(C)cc3)O2)sc1=S | nt | nt | nt | nt | -1 | nt | nt
CCn1cc(C(=O)OCc2ccc(F)cc2)c(=O)c2ccc(C)nc21 | 90 | -1 | 50* | 91 | -7 | 19 | -2
O=C1CN2CCC1C/C2=C\c1ccnc2c(Cl)cccc12 (centres undefined) | nt | -1.4 | nt | nt | 5 | nt | nt
c1cc2c(cc1C1CCCCC1)c1c3n2CCCNC3CCC1 (centres undefined) | 0.5* | -0.5 | 100* | 0.7* | -3 | -67 | 17
COc1c(C)cccc1C(=O)Nc1ccc(N2CCN(S(C)(=O)=O)CC2)cc1 | 88 | -1 | -1 | 93 | 3 | nt | nt
CCN1CCN(CC2CC3C=CC2C3)CC1 (centres undefined) | 96 | 0.62 | 12 | 76 | 7 | 12 | nt
COc1ccc(CC(=O)OC(C)CN2CCCC2)cc1 (centres undefined) | 88 | -0.83 | 100* | 95 | 1 | 14 | -11
CCCCNC(=O)CCC(=O)Nc1ccc2nc(N3CCC(C)CC3)cc(C)c2c1 | nt | 0.67 | 12 | nt | -9 | nt | nt
CCNC(=S)N(Cc1c(C)noc1C)c1ccccc1 | 91 | 1.5 | 51* | 96 | 2 | 36 | -6
CCC(C)NC(=O)NCc1ccccc1F (centres undefined) | nt | -0.032 | 2 | nt | -3 | nt | nt
O=C(NCCC(c1ccccc1)c1ccccc1)c1ccc(Br)o1 | 63 | 0.26 | 59* | 63 | 3 | 3 | -2
O=C(NCCCN1CCN(c2cccc(Cl)c2)CC1)c1nc(-c2ccncc2)no1 | 74 | -0.74 | 38 | 87 | -3 | 7 | nt
